Where “and” joins values, the source holds several entries; their conditions need not be identical. Identical values can stand only once. In all, about 5,500 compounds went through this assay and about 2,000 (36%) were called active. About 18% were inconclusive and are not listed. Cut-off read from the data, not from the text of the source: active = normalized growth mostly below about 0.91 (no sharp cut-off); inconclusive = no clear call, values can overlap the other calls; inactive = mostly above about 0.92. The list shows a part of the results.
Experiment: chemical genetic growth profiling, strain panel (AID 1159580);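 note: tested at 20 µM; growth read once vehicle control cultures reached saturation at 30 °C; 1 = growth at the plate median or of vehicle wells; lower values mean less growth of the strain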
Conditions: S. cerevisiae deletion strains, growth OD

Measured: normalized growth

COc1ccc2c(c1)OC[C@@H](Cc1ccc(OC)c(OC)c1)[C@@H]2O
active: locus YDR137W, strain rgp1, stronger effect = lower value 0.802
inactive: locus YAL013W, strain DEP1, stronger effect = lower value 1.01 | locus YAL021C, strain ccr4, stronger effect = lower value 0.999 | locus YAL026C, strain drs2, stronger effect = lower value 1 | locus YAL030W, strain snc1, stronger effect = lower value 0.994 | locus YBL061C, strain skt5, stronger effect = lower value 0.99 | locus YBR009C, strain hhf1, stronger effect = lower value 0.98 | locus YBR021W, strain FUR4, stronger effect = lower value 0.984 | locus YBR023C, strain chs3, stronger effect = lower value 0.998 | locus YBR171W, strain sec66, stronger effect = lower value 0.99 | locus YBR229C, strain ROT2, stronger effect = lower value 1 | locus YBR231C, strain swc5, stronger effect = lower value 1 | locus YBR279W, strain paf1, stronger effect = lower value 1 | locus YCL011C, strain gbp2, stronger effect = lower value 1 | locus YCL016C, strain dcc1, stronger effect = lower value 0.999 | locus YCL029C, strain bik1, stronger effect = lower value 0.988 | locus YCL069W, strain vba3, stronger effect = lower value 0.996 | locus YCR088W, strain abp1, stronger effect = lower value 0.983 | locus YDL005C, strain med2, stronger effect = lower value 0.975 | locus YDL035C, strain GPR1, stronger effect = lower value 0.99 | locus YDL040C, strain nat1, stronger effect = lower value 0.994 | locus YDL074C, strain BRE1, stronger effect = lower value 0.982 | locus YDL101C, strain DUN1, stronger effect = lower value 1.01 | locus YDL134C, strain PPH21, stronger effect = lower value 1 | locus YDL185W, strain tfp1, stronger effect = lower value 0.997 | locus YDL192W, strain arf1, stronger effect = lower value 0.988 | locus YDR001C, strain nth1, stronger effect = lower value 0.998 | locus YDR069C, strain doa4, stronger effect = lower value 0.996 | locus YDR101C, strain arx1, stronger effect = lower value 0.983 | locus YDR150W, strain NUM1, stronger effect = lower value 1 | locus YDR159W, strain sac3, stronger effect = lower value 0.94 | locus YDR162C, strain NBP2, stronger effect = lower value 0.999 | locus YDR195W, strain ref2 0.973 | locus YDR297W, strain sur2, stronger effect = lower value 0.985 | locus YDR318W, strain mcm21, stronger effect = lower value 0.96 | locus YDR334W, strain swr1, stronger effect = lower value 1.01 | locus YDR335W, strain msn5, stronger effect = lower value 1.01 | locus YDR388W, stronger effect = lower value 0.985 | locus YDR392W, strain spt3, stronger effect = lower value 0.91 | locus YDR502C, strain sam2, stronger effect = lower value 0.977 | locus YEL003W, strain gim4, stronger effect = lower value 1 | locus YEL037C, strain rad23, stronger effect = lower value 1.01 | locus YEL061C, strain CIN8 (second series), stronger effect = lower value 1 | locus YEL061C, strain CIN8, stronger effect = lower value 0.999 | locus YER015W, strain faa2, stronger effect = lower value 1 | locus YER016W, strain bim1, stronger effect = lower value 0.986 | locus YER110C, stronger effect = lower value 0.996 | locus YER111C, strain swi4, stronger effect = lower value 0.998 | locus YER155C, strain BEM2 (second series), stronger effect = lower value 0.99 | locus YER155C, strain BEM2, stronger effect = lower value 0.976 | locus YER167W, strain BCK2, stronger effect = lower value 0.958 | locus YFR010W, strain ubp6, stronger effect = lower value 0.998 | locus YGL078C, strain dbp3, stronger effect = lower value 0.996 | locus YGL086W, strain mad1, stronger effect = lower value 0.978 | locus YGL167C, strain pmr1, stronger effect = lower value 0.977 | locus YGL173C, strain kem1, stronger effect = lower value 1 | locus YGL227W, strain vid30, stronger effect = lower value 0.992 | locus YGL240W, strain doc1, stronger effect = lower value 1.02 | locus YGL248W, strain PDE1, stronger effect = lower value 0.996 | locus YGL253W, strain hxk2, stronger effect = lower value 1.02 | locus YGR078C, strain PAC10, stronger effect = lower value 1.01 | locus YGR135W, strain pre9, stronger effect = lower value 0.997 | locus YGR229C, strain SMI1, stronger effect = lower value 0.993 | locus YGR252W, strain gcn5, stronger effect = lower value 0.922 | locus YHR013C, strain ard1, stronger effect = lower value 0.966 | locus YHR027C, strain rpn1, stronger effect = lower value 1.02 | locus YHR030C, strain SLT2, stronger effect = lower value 0.995 and 1.01 | locus YHR079C, strain IRE1 (second series), stronger effect = lower value 0.981 | locus YHR079C, strain IRE1, stronger effect = lower value 1.01 | locus YHR094C, strain hxt1, stronger effect = lower value 0.989 | locus YHR129C, strain ARP1, stronger effect = lower value 0.993 | locus YHR142W, strain chs7, stronger effect = lower value 1.01 | locus YHR200W, strain rpn10, stronger effect = lower value 0.987 | locus YIL066C, strain RNR3, stronger effect = lower value 1 | locus YIL073C, strain SPO22, stronger effect = lower value 0.998 | locus YIL125W, strain kgd1, stronger effect = lower value 0.996 | locus YIR030C, strain dcg1, stronger effect = lower value 0.986 | locus YJL092W, strain hpr5, stronger effect = lower value 0.994 | locus YJL095W, strain BCK1 (second series), stronger effect = lower value 1 | locus YJL095W, strain BCK1, stronger effect = lower value 0.989 and 0.952 | locus YJL115W, strain asf1, stronger effect = lower value 1 | locus YJL129C, strain trk1, stronger effect = lower value 0.94 | locus YJL134W, strain LCB3, stronger effect = lower value 1 | locus YJL154C, strain vps35, stronger effect = lower value 1 | locus YJL164C, strain tpk1, stronger effect = lower value 0.99 | locus YJL166W, strain qcr8, stronger effect = lower value 1.01 | locus YJL168C, strain set2, stronger effect = lower value 0.99 | locus YJL187C, strain SWE1 (second series), stronger effect = lower value 1 | locus YJL187C, strain SWE1, stronger effect = lower value 0.998 | locus YJR043C, strain POL32, stronger effect = lower value 0.953 | locus YJR066W, strain TOR1, stronger effect = lower value 0.975
